Reference: PubChem BioAssay (EPA / NIEHS)
The source made the active and inactive calls. Rule for the calls: active = hit-call score of the fitted dose curve at least 0.9, where 1 is the maximum; inactive = score below 0.9.

Assays:
[1] = molecular target: Paired box protein Pax-6 (Homo sapiens) (UniProt P26367); assay: ATG_Pax6_CIS: Attagene CIS-FACTORIAL HepG2 Assay for human Paired Box 6 (PAX6) (AID 2282956); details: HepG2 CIS-FACTORIAL PAX6 reporter transcription, RNA readout; actives raise or lower the signal
Chain of Paired box protein Pax-6 (Homo sapiens) (P26367 whole entry, looked up): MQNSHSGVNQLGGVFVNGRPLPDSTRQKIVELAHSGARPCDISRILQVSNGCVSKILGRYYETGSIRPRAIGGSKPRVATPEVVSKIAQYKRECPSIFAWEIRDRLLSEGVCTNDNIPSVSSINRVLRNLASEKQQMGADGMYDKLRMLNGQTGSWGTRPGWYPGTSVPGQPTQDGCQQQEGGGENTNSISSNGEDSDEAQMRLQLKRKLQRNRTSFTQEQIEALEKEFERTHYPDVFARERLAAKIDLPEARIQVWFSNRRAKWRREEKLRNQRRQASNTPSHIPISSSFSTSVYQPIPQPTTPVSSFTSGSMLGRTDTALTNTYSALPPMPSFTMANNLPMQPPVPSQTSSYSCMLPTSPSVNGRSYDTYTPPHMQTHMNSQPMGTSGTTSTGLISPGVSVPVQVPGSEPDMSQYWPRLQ
Summary of the method: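 Fluorescent RT-PCR products separated by capillary electrophoresis report PAX6-linked promoter mRNA in HepG2 cells 24 h post-dose. Curves fitted bidirectionally, DMSO as negative control.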

[2] = ATG_PXRE_CIS: Attagene CIS-FACTORIAL HepG2 Assay for human Pregnane X Receptor Element (PXRE) (AID 2282957); details: HepG2 Attagene CIS-FACTORIAL PXRE reporter, mRNA; actives raise or lower the signal
Summary of the method: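 Endogenous transcription factor activity in HepG2 was gauged through induction of reporter mRNA driven by a cis-regulating promoter element, sampled 24 h post-treatment. Activity was fitted in both directions against DMSO negative control.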

[3] = ATG_PPRE_CIS: Attagene CIS-FACTORIAL HepG2 Assay for human Peroxisome Proliferator-activated Response Element (PPRE) (AID 2282958); details: HepG2 PPRE cis-element reporter, Attagene transcription factor profiling; actives raise or lower the signal
Summary of the method: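 Multiplexed reporter transcription units under cis-regulatory promoters were transfected into HepG2 cells to capture endogenous factor activity. A 24 h incubation preceded RNA isolation and fluorescent RT-PCR fragment analysis.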

[4] = ATG_RORE_CIS: Attagene CIS-FACTORIAL HepG2 Assay for human RAR-related Orphan Receptor Element (RORE) (AID 2282959); details: HepG2 Attagene cis-factorial RORE reporter, mRNA; actives raise or lower the signal
Summary of the method: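 Fluorescence intensity of reporter-specific cDNA fragments, separated by capillary electrophoresis, gives the signal. Source: HepG2 liver cells transiently transfected with cis-element reporters and exposed 24 h; DMSO-normalized bidirectional fit.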

[5] = molecular target: Transcription factor Sp1 (Homo sapiens) (UniProt P08047); assay: ATG_Sp1_CIS: Attagene CIS-FACTORIAL HepG2 Assay for human Specificity Protein 1 (Sp1) (AID 2282961); details: HepG2 Sp1 cis-reporter transcription, actives raise or lower the signal
Chain of Transcription factor Sp1 (Homo sapiens) (P08047 whole entry, looked up): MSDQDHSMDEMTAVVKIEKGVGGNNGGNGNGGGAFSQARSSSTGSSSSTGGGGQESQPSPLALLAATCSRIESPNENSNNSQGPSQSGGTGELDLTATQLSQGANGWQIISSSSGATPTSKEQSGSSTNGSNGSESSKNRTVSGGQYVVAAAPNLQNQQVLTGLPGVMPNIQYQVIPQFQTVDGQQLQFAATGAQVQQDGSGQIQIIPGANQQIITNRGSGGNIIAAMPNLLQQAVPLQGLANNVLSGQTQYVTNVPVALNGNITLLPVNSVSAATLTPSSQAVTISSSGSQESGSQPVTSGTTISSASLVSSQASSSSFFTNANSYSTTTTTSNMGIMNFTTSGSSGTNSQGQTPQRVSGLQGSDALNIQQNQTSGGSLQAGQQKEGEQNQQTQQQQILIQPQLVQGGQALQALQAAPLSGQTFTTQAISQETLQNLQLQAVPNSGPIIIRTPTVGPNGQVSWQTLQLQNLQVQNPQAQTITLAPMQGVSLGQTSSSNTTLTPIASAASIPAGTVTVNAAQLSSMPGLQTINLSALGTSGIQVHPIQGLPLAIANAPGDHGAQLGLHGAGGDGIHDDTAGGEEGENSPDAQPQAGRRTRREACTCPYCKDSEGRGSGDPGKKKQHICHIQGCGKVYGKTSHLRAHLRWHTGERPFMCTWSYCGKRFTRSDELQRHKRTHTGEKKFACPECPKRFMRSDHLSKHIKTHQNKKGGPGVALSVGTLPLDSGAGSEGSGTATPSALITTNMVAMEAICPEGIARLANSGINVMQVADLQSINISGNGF
Summary of the method: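 Sp1-driven reporter mRNA, read as capillary electrophoresis fluorescence after RT-PCR, in transiently transfected HepG2 cells dosed for 24 h; signal change in either direction relative to DMSO.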

[6] = ATG_SREBP_CIS: Attagene CIS-FACTORIAL HepG2 Assay for human Sterol Regulatory Element Binding (SREBP) (AID 2282962); details: HepG2 Attagene cis-factorial SREBP reporter, mRNA; actives raise or lower the signal
Summary of the method: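 Endogenous factor activity is measured in HepG2 through multiplexed reporter units under cis-element control. Following a 24 h incubation, reporter transcripts are reverse-transcribed, PCR-amplified and sized by capillary electrophoresis; activity is fitted in both directions relative to DMSO.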

[7] = molecular target: Signal transducer and activator of transcription 3 (Homo sapiens) (UniProt P40763); assay: ATG_STAT3_CIS: Attagene CIS-FACTORIAL HepG2 Assay for human Signal Transducer and Activator of Transcription 3 (STAT3) (AID 2282963); details: HepG2, Attagene cis-factorial STAT3 reporter transcription; actives raise or lower the signal
Chain of Signal transducer and activator of transcription 3 (Homo sapiens) (P40763 whole entry, looked up): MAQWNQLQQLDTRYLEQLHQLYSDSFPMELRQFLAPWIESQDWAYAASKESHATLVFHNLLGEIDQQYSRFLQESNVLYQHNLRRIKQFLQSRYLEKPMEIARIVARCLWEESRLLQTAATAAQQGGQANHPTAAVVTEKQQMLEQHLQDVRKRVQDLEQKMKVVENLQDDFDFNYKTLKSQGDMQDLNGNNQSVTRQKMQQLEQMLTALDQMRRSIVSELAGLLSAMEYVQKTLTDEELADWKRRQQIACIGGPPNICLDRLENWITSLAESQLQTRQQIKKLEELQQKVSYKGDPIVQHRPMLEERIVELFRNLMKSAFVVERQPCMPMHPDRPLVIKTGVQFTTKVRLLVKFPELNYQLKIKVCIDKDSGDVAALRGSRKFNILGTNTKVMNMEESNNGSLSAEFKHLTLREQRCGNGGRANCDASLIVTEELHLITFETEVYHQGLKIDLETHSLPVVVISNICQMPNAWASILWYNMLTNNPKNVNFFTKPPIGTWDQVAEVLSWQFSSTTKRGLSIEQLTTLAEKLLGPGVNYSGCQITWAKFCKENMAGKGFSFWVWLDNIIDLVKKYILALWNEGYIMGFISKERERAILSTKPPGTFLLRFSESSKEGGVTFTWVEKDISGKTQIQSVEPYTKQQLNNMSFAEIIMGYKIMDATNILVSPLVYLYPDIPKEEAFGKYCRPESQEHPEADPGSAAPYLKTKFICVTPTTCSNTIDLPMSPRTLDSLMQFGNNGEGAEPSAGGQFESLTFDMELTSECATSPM
Summary of the method: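 HepG2, MRTU-transfected, 24 h dosing. RNA → RT → PCR → FAM label → HpaI → CE. Bidirectional fit vs DMSO.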

[8] = ATG_TA_CIS: Attagene CIS-FACTORIAL HepG2 Assay for human TA Basal Promoter (AID 2282964); details: HepG2 Attagene CIS-factorial TA basal promoter reporter; actives raise or lower the signal
Summary of the method: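 Background-control readout: TA basal promoter reporter mRNA, fitted in both directions relative to DMSO. Measured by RT-PCR and capillary electrophoresis 24 hours after treating HepG2 human liver cells transiently carrying multiplexed cis-regulated reporter constructs.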

[9] = ATG_TCF_b_cat_CIS: Attagene CIS-FACTORIAL HepG2 Assay for human T-Cell-Factor with beta-catenin (TCF/b-cat) (AID 2282965); details: HepG2 TCF/beta-catenin cis-reporter transcription, actives raise or lower the signal
Summary of the method: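 In this cis-format system, transfected HepG2 cells report endogenous transcription factor activity. Readout after 24 h exposure is reporter transcript abundance from RT-PCR and capillary electrophoresis, analysed for gain or loss of signal versus DMSO.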

[10] = ATG_Sox_CIS: Attagene CIS-FACTORIAL HepG2 Assay for human SRY-box transcription factor (SOX) (AID 2282960); details: HepG2 Attagene cis-factorial SOX reporter, mRNA; actives raise or lower the signal
Summary of the method: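 After 24 h of chemical treatment, transfected HepG2 reporter cells are lysed for total RNA. Transcript levels come from RT-PCR with labelled primer extension and capillary electrophoresis, analysed bidirectionally versus DMSO.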

Measured: AC50

Cc1ccc(C(=O)c2cc(O)c(O)c([N+](=O)[O-])c2)cc1
active: [2] 27.5 µM | [3] 21.8 µM
not listed: [10]
inactive: all other assays above

CC(C)(C)c1cc(CCC(=O)NN)cc(C(C)(C)C)c1O
active: [2] 10.2 µM
not listed: [4]
inactive: all other assays above

CC1(C)CCC(C)(C)c2cc(C(=O)Nc3ccc(C(=O)O)cc3)ccc21
active: [1] 85 µM | [2] 53.9 µM | [3] 43.7 µM | [4] 32.7 µM | [8] 27.7 µM | [9] 48.2 µM
inactive: [5] | [6] | [7]

CCC/C=C/C=O
active: [2] 11.2 µM
inactive: all other assays above

C=C(C)C(=O)O[C@H]1C[C@@H]2CC[C@@]1(C)C2(C)C
active: [2] 26.5 µM | [3] 75.3 µM | [6] 175 µM | [9] 138 µM
inactive: [1] | [4] | [7] | [8]

CCCCCCCCCCCCCCCCCC(=O)OCC(CC)CCCC (stereo not given)
not listed: [4]
inactive: all other assays above

Nc1ccc(S(=O)(=O)O)c(N)c1
not listed: [4]
inactive: all other assays above

NCCCN1CCOCC1
not listed: [4]
inactive: all other assays above

C=CC(C)(CCC=C(C)C)OC=O (stereo not given)
active: [2] 24.8 µM
not listed: [4]
inactive: all other assays above

CN1[C@@H]2CC(OC(=O)[C@H](CO)c3ccccc3)C[C@H]1[C@@H]1O[C@@H]12 (stereo not given in full)
inactive: all assays above

NCCNCCN
inactive: all assays above

CCCc1c(OCCCOc2ccc(OCC(=O)O)cc2)ccc(C(C)=O)c1O
active: [2] 8.44 µM | [3] 0.272 µM | [4] 4.66 µM | [8] 26.7 µM | [9] 25.6 µM
inactive: [1] | [6] | [7]

O=C(Oc1ccccc1)c1ccc(O)cc1
not listed: [5]
inactive: all other assays above

CCCCCCCCC
not listed: [5]
inactive: all other assays above

CC(C)c1cccc(O)c1
active: [2] 28.4 µM
not listed: [5] | [10]
inactive: all other assays above

CCCCCCCCCCCCSC
active: [2] 27.3 µM
not listed: [5]
inactive: all other assays above

C=CC(C)(C)O
not listed: [5]
inactive: all other assays above

Cc1ccc(Nc2ccc(O)c3c2C(=O)c2ccccc2C3=O)cc1
active: [2] 4.96 µM
not listed: [5] | [10]
inactive: all other assays above

CN(C)C(=N)N=C(N)N
not listed: [4]
inactive: all other assays above

CNC(=O)Oc1ccc2c(c1)[C@]1(C)CCN(C)[C@@H]1N2C
active: [2] 38 µM
not listed: [5]
inactive: all other assays above

CCCCC[Si](OCC)(OCC)OCC
active: [2] 7.23 µM
not listed: [5] | [10]
inactive: all other assays above

N#Cc1ccc(CC(=NNC(=O)Nc2ccc(OC(F)(F)F)cc2)c2cccc(C(F)(F)F)c2)cc1
not listed: [4]
inactive: all other assays above

Nc1ccc(F)c([N+](=O)[O-])c1
not listed: [10]
inactive: all other assays above

C=CCOc1nc(OCC=C)nc(OCC=C)n1
active: [2] 17.2 µM
not listed: [10]
inactive: all other assays above

OCCCCCO
active: [2] 76.5 µM
not listed: [5]
inactive: all other assays above

CCC(O)CO (stereo not given)
active: [2] 0.0826 µM
not listed: [4]
inactive: all other assays above

CC1COc2ccccc2N1C(=O)C(Cl)Cl (stereo not given)
active: [1] 26.7 µM | [2] 26.6 µM
inactive: all other assays above

O=C(O)c1snc(Cl)c1Cl
active: [1] 188 µM | [2] 26.8 µM | [10] 173 µM | [9] 167 µM
inactive: [3] | [6] | [7] | [8]

CCOC(=O)c1ccccc1OC
active: [2] 54 µM
not listed: [4]
inactive: all other assays above

CC(C)=CCCC(C)CC=O (stereo not given)
not listed: [3]
inactive: all other assays above

C=C(C)[C@@H]1CC[C@@H](C)C[C@@H]1O
not listed: [3]
inactive: all other assays above

CCCC/C=C\CCCCCCCCCC=O
not listed: [4] | [10]
inactive: all other assays above

O=c1[nH]c(=O)n([C@H]2CCCO2)cc1F
not listed: [4]
inactive: all other assays above

CC(C)(C)NC(N)=O
not listed: [4] | [5]
inactive: all other assays above

CC(=O)C=CC1=C(C)CCCC1(C)C
active: [2] 0.716 µM
not listed: [3]
inactive: all other assays above

CCC(C)(O)CCC=C(C)C (stereo not given)
not listed: [4] | [5]
inactive: all other assays above

O=C1CCc2ccccc2O1
not listed: [4]
inactive: all other assays above

CC1CC(OC(=O)c2ccccc2O)CC(C)(C)C1 (stereo not given)
active: [2] 25.8 µM
not listed: [3]
inactive: all other assays above

O=c1cc(-c2ccccc2)oc2cc(O)cc(O)c12
active: [3] 4.28 µM
not listed: [4]
inactive: all other assays above

Nc1cccc(S(=O)(=O)c2cccc(N)c2)c1
not listed: [4] | [10]
inactive: all other assays above

C=C(C)C(=O)OCCOC(=O)CC(C)=O
not listed: [4]
inactive: all other assays above

C/C=C(\C)C(=O)OCc1ccccc1
not listed: [3]
inactive: all other assays above

CCCCO
not listed: [4] | [10]
inactive: all other assays above

O=C(O)CCSCCC(=O)O
active: [2] 54.3 µM
not listed: [4] | [10]
inactive: all other assays above

CCCCc1ccc(N)cc1
active: [9] 28.2 µM
not listed: [3]
inactive: all other assays above

NC(N)=NC(=O)c1nc(Cl)c(N)nc1N
not listed: [3]
inactive: all other assays above

CC(C)=CCC[C@H](C)CC=O
active: [2] 45.3 µM
not listed: [3]
inactive: all other assays above

CCCCCCOC(=O)CC
not listed: [4]
inactive: all other assays above

CC(C)(COC(=O)c1ccccc1)COC(=O)c1ccccc1
active: [2] 34.7 µM
not listed: [4] | [10]
inactive: all other assays above

CC(=O)C(C)=O
active: [2] 26.5 µM
not listed: [4]
inactive: all other assays above

O=[N+]([O-])c1ccc(Nc2ccc(Nc3ccccc3)c(S(=O)(=O)O)c2)c([N+](=O)[O-])c1
active: [2] 27 µM | [4] 40.1 µM | [9] 134 µM
not listed: [3]
inactive: all other assays above

CCC(C)CCCC(C)(C)O (stereo not given)
not listed: [4] | [5]
inactive: all other assays above

Cc1ccc(S)cc1
active: [9] 24.4 µM
not listed: [4] | [5]
inactive: all other assays above

CC(=O)/C=C/C1=C(C)CCCC1(C)C
active: [2] 1.42 µM
not listed: [3]
inactive: all other assays above
